# Source: PubChem BioAssay (NCI)
# About 83,000 compounds went through this panel and 20% of them were active in at least one assay; those are over-represented in the sample as a whole.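 Growth was measured after 48 h exposure to one concentration of compound in 96-well plates. Values under 10 count as active.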 A number with no mark means an inactive call. Calls of active or inactive are those of the source.
# Test system: M14 melanoma
# Experiment: NCI-60 one-dose screen, 48 h (100 = growth as untreated, 0 = no growth, -100 = all killed)
# Details: 10 µM unless noted
row,SMILES,growth
1,COc1cc2cc(Oc3ccc(NC(=O)Nc4ccc(Cl)c(C(F)(F)F)c4)cc3)c(C)nc2cc1OCCN1CCCCC1,-67.4% (active)
2,CN1CCN(c2ccc3nc(-c4ccc5nc(-c6ccc(C(F)(F)F)cc6)[nH]c5c4)[nH]c3c2)CC1,43.8%
3,Cc1c(C(=O)Nc2nc(-c3ccccc3)cs2)nnn1-c1ccccc1Br,43.1% [50 µM]
4,Clc1ccc(Nc2nc(Nc3ccccc3)nc(Nc3ccc(-c4cc(-c5ccc(Cl)cc5)on4)cc3)n2)cc1,41.4%
5,C=C1CC[C@@H]2[C@@](C)(CCC[C@]2(C)C(=O)O)[C@@H]1CC[C@H](CO)CCO,102%
6,COC(=O)CCC(=O)c1ccccc1,103%
7,COc1ncnc2c1ncn2C/C(Br)=C(\Br)CCl,-24.6% (active)
8,CN1CCC(OC2c3ccccc3CCc3ccccc32)CC1,103%
9,O=[N+]([O-])c1ccc(C=C2C(Cl)=C(Cl)C(Cl)=C2Cl)cc1,36.9%
10,COc1ccc(OC)c(/C=C2\Oc3cc(O)ccc3C2=O)c1,73.2%
11,COC(=O)[C@@]12CC[C@@H](C)[C@]3(C[C@@H](c4ccoc4)OC3=O)[C@H]1CC[C@@H]1O[C@@]12C,99.8%
12,COc1ccc(-c2nc3sc(C)cn3c2/C=C/C(=O)c2cc(OC)c(OC)c(OC)c2)cc1,43%
13,C=CC(=O)N1CC2(CC(n3nc(-c4ccc(Oc5ccccc5)cc4)c4c(N)ncnc43)C2)C1,14.8%
14,Cc1cc(=O)c2c(C)ccc(C)c2[nH]1,97.8%
15,O=C1CN2CCC1C/C2=C\c1ccnc2c(Cl)cccc12 (stereo unspecified),103%
16,O=C1c2ccccc2-c2nnc(-c3ccc(Br)cc3)cc21,37.2%
17,COc1ccc(-c2nn(-c3ccc(NC(=O)c4ccc(Cl)c(Cl)c4)cc3)cc2-c2ccncc2)cc1Cl,6.62% (active)
18,O=c1oc2ccccc2cc1-c1csc(N=Nc2c(O)[nH]c3ccc(Cl)cc23)n1,111%
19,COc1cc2nc(N3CCC[C@H](NC4=CC(=O)c5ccccc5C4=O)C3)nc(N)c2cc1OC,96.2%

row,SMILES,growth
1,O=C1C(N2CCOCC2)=Cc2cccc3cccc1c23,104%
2,CCOC(=O)c1c(-c2cc(OC)c(OC)c(OC)c2)csc1N,89.8%
3,N#Cc1c(-c2cccc(F)c2)cc(-c2ccc(Br)s2)[nH]c1=O,39.8%
4,COc1ccc(NC(=O)c2ccc3c(c2)nc(-c2ccc(Cl)cc2)n3-c2cc(C(C)(C)C)[nH]n2)cc1,82.3%
5,Oc1cccc(Nc2nc(-c3ccccn3)cs2)c1,111%
6,O=S(=O)(/N=C1C=C/C(=N\S(=O)(=O)c2ccccc2)c2ccccc2\1)c1ccccc1,112%
7,O=C(COc1cccc(/C=C2\COc3ccccc3C2=O)c1)c1ccccc1,60.9%
8,Cc1ccc(S(=O)(=O)N2CCc3ccc(O)c4c3C2Cc2cc(Cl)ccc2-4)cc1 (stereo unspecified),68.7%
9,COc1ccc(OC)c(C2C(C#N)=C(N)Oc3cc(O)ccc32)c1 (stereo unspecified),100%
10,CC(=O)N(CC(O)CO)c1c(I)c(C(=O)NCCO)c(I)c(C(=O)NCC(O)CO)c1I (stereo unspecified),92.6%
11,N#CC1=C(N)Oc2cc(N)ccc2C1c1ccc(F)cc1 (stereo unspecified),51.1%
12,CCN(CC)CCCNc1ccc(C)c2sc3ccccc3c(=O)c12,-64.8% (active)
13,COc1ccc(/C=C2\Oc3cc(C)c(Cl)cc3C2=O)cc1OC,96.3%
14,Cc1nc2ccc(Cl)cc2n1C,106%
15,COc1ccc(/C=N/NC(=O)c2cnn(CC(O)Cc3ccccc3)c2N)cc1OC1CCCC1 (stereo unspecified),99.5%
16,COc1ccc(-c2csc3c2-n2cccc2C3=O)cc1O,-18.5% (active)
17,COc1cc(C(F)(F)F)ccc1-c1cc(-c2ccc(F)cc2)n[nH]1,93.1%
18,C[C@@H](Oc1cc(-c2cnn(C3CC4(CCNCC4)C3)c2)cnc1N)c1c(F)ccc(Cl)c1Cl,-75.5% (active)
19,CC(C)NCC(O)COc1ccc(CCOCC2CC2)cc1 (stereo unspecified),96.6%

# Test system: HCT-15 colon
# Experiment: as above
# Details: 10 µM unless noted
row,SMILES,growth
1,COc1cc2cc(Oc3ccc(NC(=O)Nc4ccc(Cl)c(C(F)(F)F)c4)cc3)c(C)nc2cc1OCCN1CCCCC1,-81.8% (active)
2,CN1CCN(c2ccc3nc(-c4ccc5nc(-c6ccc(C(F)(F)F)cc6)[nH]c5c4)[nH]c3c2)CC1,80.4%
3,Cc1c(C(=O)Nc2nc(-c3ccccc3)cs2)nnn1-c1ccccc1Br,29.5% [50 µM]
4,Clc1ccc(Nc2nc(Nc3ccccc3)nc(Nc3ccc(-c4cc(-c5ccc(Cl)cc5)on4)cc3)n2)cc1,43.1%
5,C=C1CC[C@@H]2[C@@](C)(CCC[C@]2(C)C(=O)O)[C@@H]1CC[C@H](CO)CCO,108%
6,COC(=O)CCC(=O)c1ccccc1,102%
7,COc1ncnc2c1ncn2C/C(Br)=C(\Br)CCl,31.6%
8,CN1CCC(OC2c3ccccc3CCc3ccccc32)CC1,98.8%
9,O=[N+]([O-])c1ccc(C=C2C(Cl)=C(Cl)C(Cl)=C2Cl)cc1,31.4%
10,COc1ccc(OC)c(/C=C2\Oc3cc(O)ccc3C2=O)c1,75%
11,COC(=O)[C@@]12CC[C@@H](C)[C@]3(C[C@@H](c4ccoc4)OC3=O)[C@H]1CC[C@@H]1O[C@@]12C,101%
12,COc1ccc(-c2nc3sc(C)cn3c2/C=C/C(=O)c2cc(OC)c(OC)c(OC)c2)cc1,48.1%
13,C=CC(=O)N1CC2(CC(n3nc(-c4ccc(Oc5ccccc5)cc4)c4c(N)ncnc43)C2)C1,29.2%
14,Cc1cc(=O)c2c(C)ccc(C)c2[nH]1,101%
15,O=C1CN2CCC1C/C2=C\c1ccnc2c(Cl)cccc12 (stereo unspecified),82.6%
16,O=C1c2ccccc2-c2nnc(-c3ccc(Br)cc3)cc21,59.8%
17,COc1ccc(-c2nn(-c3ccc(NC(=O)c4ccc(Cl)c(Cl)c4)cc3)cc2-c2ccncc2)cc1Cl,-1.71% (active)
18,O=c1oc2ccccc2cc1-c1csc(N=Nc2c(O)[nH]c3ccc(Cl)cc23)n1,99.5%
19,COc1cc2nc(N3CCC[C@H](NC4=CC(=O)c5ccccc5C4=O)C3)nc(N)c2cc1OC,-63.5% (active)

row,SMILES,growth
1,O=C1C(N2CCOCC2)=Cc2cccc3cccc1c23,92.6%
2,CCOC(=O)c1c(-c2cc(OC)c(OC)c(OC)c2)csc1N,66.9%
3,N#Cc1c(-c2cccc(F)c2)cc(-c2ccc(Br)s2)[nH]c1=O,27.2%
4,COc1ccc(NC(=O)c2ccc3c(c2)nc(-c2ccc(Cl)cc2)n3-c2cc(C(C)(C)C)[nH]n2)cc1,82.6%
5,Oc1cccc(Nc2nc(-c3ccccn3)cs2)c1,78.3%
6,O=S(=O)(/N=C1C=C/C(=N\S(=O)(=O)c2ccccc2)c2ccccc2\1)c1ccccc1,106%
7,O=C(COc1cccc(/C=C2\COc3ccccc3C2=O)c1)c1ccccc1,33.1%
8,Cc1ccc(S(=O)(=O)N2CCc3ccc(O)c4c3C2Cc2cc(Cl)ccc2-4)cc1 (stereo unspecified),48.4%
9,COc1ccc(OC)c(C2C(C#N)=C(N)Oc3cc(O)ccc32)c1 (stereo unspecified),94.4%
10,CC(=O)N(CC(O)CO)c1c(I)c(C(=O)NCCO)c(I)c(C(=O)NCC(O)CO)c1I (stereo unspecified),96.4%
11,N#CC1=C(N)Oc2cc(N)ccc2C1c1ccc(F)cc1 (stereo unspecified),46.9%
12,CCN(CC)CCCNc1ccc(C)c2sc3ccccc3c(=O)c12,-13.3% (active)
13,COc1ccc(/C=C2\Oc3cc(C)c(Cl)cc3C2=O)cc1OC,96.5%
14,Cc1nc2ccc(Cl)cc2n1C,113%
15,COc1ccc(/C=N/NC(=O)c2cnn(CC(O)Cc3ccccc3)c2N)cc1OC1CCCC1 (stereo unspecified),77.6%
16,COc1ccc(-c2csc3c2-n2cccc2C3=O)cc1O,17.4%
17,COc1cc(C(F)(F)F)ccc1-c1cc(-c2ccc(F)cc2)n[nH]1,73.3%
18,C[C@@H](Oc1cc(-c2cnn(C3CC4(CCNCC4)C3)c2)cnc1N)c1c(F)ccc(Cl)c1Cl,1.76% (active)
19,CC(C)NCC(O)COc1ccc(CCOCC2CC2)cc1 (stereo unspecified),107%
